Assay results as given in PubChem BioAssay (Tox21).
Inconclusive results are not listed. Unmarked numbers belong to inactive results. Calls follow the shape of the dose curve; as a rule, active = well fitted cell-killing curve with a large enough effect in the repeat runs; inconclusive = weak or mixed curves, or effect the other way; inactive = no such curve, though single readings can be large or run the other way.

Assay: qHTS assay to identify small molecule antagonists of the sonic hedgehog signaling (Shh) pathway - cell viability counter screen (AID 1259367); also: nearly all actives have a fitted effect of over 55% in size
Settings: NIH/3T3 Gli1-Luc viability, CellTiter-Fluor, 24 h; series mostly up to 92.4 µM; viability change, negative = cytotoxic: at the top concentration
From the text: National Center for Advancing Translational Sciences [NCATS]
NIH Chemical Genomics Center [NCGC]
U.S. Environmental Protection Agency [EPA]
National Institutes of Environmental Health Sciences [NIEHS]
National Toxicology Program [NTP]
U.S. Food and Drug Administration [FDA]
The sonic hedgehog (Shh) pathway is essential for normal embryonic development. Dysregulation of the Shh pathway can cause severe developmental defects in organs. Therefore chemicals that interfere with the pathway are potential developmental toxicants. A cell line designated 3T3Gli1-Luc (DMB/OARSA/CFSAN/FDA, Laurel, MD), a NIH/3T3 derived clone containing stably integrated Gli1-Luc reporter is used to detect chemical interference of the Shh pathway, by changes in the expression of the firefly Luc gene under the control of the Gli1 transcriptional response element. This cell line was used to screen Tox21 libraries for identifying and prioritizing the potential developmental toxicants that interfere Shh pathway. Conditioned medium-stimulated mode was used to screen for chemicals inhibiting Shh signaling. The cytotoxicity of the compounds was tested in parallel by measuring the cell viability using CellTiter-Fluor assay system (Promega, Madison, WI) in the same wells.
Tox21 Assay Protocol Summary:
3T3 Gli1-Luc cells were dispensed at 2,000 per well in 5uL of culture medium into white solid bottom 1536-well plates (Greiner Bio-One, Monroe, NC) using a Multidrop Combi (Thermo Scientific, Waltham, MA) dispenser. The assay plates were incubated at 37 C and 5% CO2 for 4hr, and then 23nL of compounds dissolved in DMSO and positive control were transferred using a Pintool station (Wako, San Diego, CA). The compound transfer was followed by the addition of 1ul conditioned medium or assay buffer using two separate tips of Flying Reagent Dispenser (FRD, Aurora Discovery, San Diego, CA). The assay plates were incubated at 37C and 5% CO2 for 24hr. For viability read, after 23hr of compound treatment, 1uL of CellTiter-Fluor reagent (Promega Corporation, Madison, WI) was added to each well of the assay plates using Flying Reagent Dispenser (FRD, Aurora Discovery, San Diego, CA) and incubated the assay plates at 37C for 1hr. The fluorescence signal was quantified using a ViewLux plate reader (Perkin Elmer, Shelton, CT).
% is scaled to controls: 0 for no effect and ±100 for the full control effect.

Compound | viability change, negative = cytotoxic
C=C(C)C(=O)NCCC[N+](C)(C)C | 1.79%
CC(C)=CCC/C(C)=C/C(=O)O | 5.36%
COc1ccc(N=[N+]([O-])c2ccc(OC)cc2)cc1 | -1.42%
CCN(CC)S(=O)(=O)c1ccc(C(=O)O)cc1 | -1.58% [at 42.5 µM]
CCOC(=O)Cn1c(=O)sc2cccc(Cl)c21 | -21.5%
C=C[Si](OC)(OC)OC | 0.867%
C=C(C)C(=O)NCCCN(C)C | -2.5%
CCC(=O)/C=C/c1ccc(OC)cc1 | 1.62%
CC(O)CN(CCCN(C)C)CCCN(C)C (stereo not given) | 4.18%
CCC(=O)Nc1cccc(N)c1 | 1.04%
O=C(O)C1CCC1 | 3.92% [at 42.5 µM]
C#CC(O)C(CC)CCCC (stereo not given) | 1.66%
CO | 0.141%
CCCCCOC(=O)Nc1nc(=O)n([C@@H]2O[C@H](C)[C@@H](O)[C@H]2O)cc1F | 8.53% [at 42.5 µM]
NS(=O)(=O)c1cc2c(cc1Cl)NC(CSCc1ccccc1)=NS2(=O)=O | 0.916% [at 42.5 µM]
CC(C)COC(=O)C(C)C | 3.55%
NCCN1CCNC1=O | -1.51%
C1COCCO1 | -0.648%
O=C(CCOCCOCCOCCOCCC(=O)Nc1c(I)cc(I)c(C(=O)O)c1I)Nc1c(I)cc(I)c(C(=O)O)c1I | 0.445% [at 42.5 µM]
CCCCCCCCCCCCCCC | 5.58%

Compound | viability change, negative = cytotoxic
NC(N)=NS(=O)(=O)c1ccc(N)cc1 | 1.21% [at 42.5 µM]
CC(C=O)Cc1ccc(C(C)C)cc1 (stereo not given) | 1.03%
O=C(O)C(O)[C@H](O)[C@@H](O)[C@H](O)[C@H](O)CO (stereo not given in full) | 1.78%
CC(=O)OC(C)(C)C | 1.31%
NC(CS)C(=O)O (stereo not given) | 3.34% [at 42.5 µM]
COc1cccc(OC)c1 | -3.7%
CN(C)CCOC(c1ccc(Cl)cc1)c1ccccn1 (stereo not given) | -12.9% [at 42.5 µM]
Nc1nc2c(ncn2CCC(CO)CO)c(=O)[nH]1 | -1.97% [at 42.5 µM]
C[N+](C)(C)CC[N+]1(C)Cc2c(Cl)c(Cl)c(Cl)c(Cl)c2C1 | 2.9% [at 42.5 µM]
O=S(=O)(O)c1ccccc1O | 5.76%
O=c1[nH]c2ccccc2c(=O)n1CCCl | 2.9% [at 42.5 µM]
CC(C)=CC(=O)O | -2.05%
CCCCC1CCCCC(=O)O1 (stereo not given) | -2.24%
CO[Si](CCCNCCC[Si](OC)(OC)OC)(OC)OC | -0.237%
OC1OC[C@@H](O)[C@H](O)[C@H]1O (stereo not given in full) | 0.866%
CCCC(=O)O[C@]1(C(=O)CCl)[C@@H](C)C[C@H]2[C@@H]3CCC4=CC(=O)C=C[C@]4(C)[C@@]3(F)C(=O)C[C@@]21C | -0.0353% [at 42.5 µM]
NS(=O)(=O)c1cc(C2(O)NC(=O)c3ccccc32)ccc1Cl (stereo not given) | -0.0576% [at 42.5 µM]
NS(=O)(=O)c1cc2c(cc1C(F)(F)F)NC(Cc1ccccc1)NS2(=O)=O (stereo not given) | -3.11% [at 42.5 µM]
CCCCCC[C@@H](CCC)C(=O)O | 9.41% [at 42.5 µM]
COc1ccc(COC=O)cc1 | 2.26%
